# Screening data deposited in PubChem by The Scripps Research Institute Molecular Screening Center.
# This is a sample that favours compounds with a hit; in the whole collection about 0.84% have one here.
# PPARg SRC1 recr – PPARgamma agonists recruiting SRC-1 coactivator, primary screen, biochemical | Peroxisome proliferator-activated receptor gamma (Homo sapiens), P37231 | PPARgamma-SRC-1 coactivator recruitment biochemical assay | activation, % at 8 µM | 0.41% of 200,000 active; in the data active means activation above about 19%;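 further: 0% = DMSO and 100% = reference agonist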
# Target sequence (P37231 whole entry, looked up): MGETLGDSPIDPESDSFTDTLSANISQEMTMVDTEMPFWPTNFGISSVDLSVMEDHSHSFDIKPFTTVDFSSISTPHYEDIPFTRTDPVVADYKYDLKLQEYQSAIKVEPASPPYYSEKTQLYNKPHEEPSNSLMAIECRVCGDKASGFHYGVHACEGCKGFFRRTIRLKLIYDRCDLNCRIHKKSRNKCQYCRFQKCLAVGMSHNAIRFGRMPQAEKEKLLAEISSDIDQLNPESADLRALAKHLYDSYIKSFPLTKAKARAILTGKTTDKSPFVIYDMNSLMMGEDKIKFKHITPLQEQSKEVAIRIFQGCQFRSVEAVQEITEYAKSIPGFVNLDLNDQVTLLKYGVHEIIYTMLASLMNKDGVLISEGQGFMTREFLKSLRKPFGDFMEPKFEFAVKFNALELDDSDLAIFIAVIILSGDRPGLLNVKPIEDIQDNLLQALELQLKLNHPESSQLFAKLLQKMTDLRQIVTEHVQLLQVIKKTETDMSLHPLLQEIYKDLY
# PPARg SRC-3 ag – PPARgamma agonists recruiting SRC-3 coactivator, primary screen, biochemical. biochemical PPARgamma/SRC-3 coactivator recruitment assay. activation, % at 8 µM. 0.26% of 200,000 active; in the data active means activation above about 23%;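 further: 0% = DMSO and 100% = reference agonist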
# SRC3 TRFRET art – TR-FRET detection interference compounds, artefact control for PPARgamma SRC-3 recruitment agonists, biochemical, TR-FRET ratio; TR-FRET artefact counter-screen, PPARgamma/SRC-3 format; hits give high values; TR-FRET ratio at 8 µM; 0.39% of 99,000 active; AID 1048, 2008
# SRC1 TRFRET art – TR-FRET detection interference compounds, primary screen, artefact control for PPARgamma SRC-1 recruitment agonists, biochemical, TR-FRET emission ratio; TR-FRET ratio at 8 µM; TR-FRET detection artefact counter-screen; hits give high values; 0.34% of 99,000 active; in the data active means TR-FRET ratio above about 2300
# SRC2 TRFRET art – TR-FRET signal artefacts, primary screen, artefact control for PPARgamma SRC-2 agonist project, biochemical; TR-FRET artefact counter-screen; hits give high values; 0.4% of 200,000 active; TR-FRET ratio at 8 µM
# PPARg SRC-2 ag – agonists of PPARg-SRC-2 recruitment, primary screen, biochemical, HTS. PPARgamma LBD-SRC-2 recruitment. Peroxisome proliferator-activated receptor gamma (Homo sapiens), P37231. activation, % at 8 µM. 0.34% of 200,000 active; in the data active means activation above about 22%;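 further: 0% = vehicle and 100% = reference agonist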
# Numbers without * were called inactive; nt = no result shown. Unless noted, no stated cut-off is given here; in the data, active means TR-FRET ratio above about 2000; inactive means the rest.
SMILES,PPARg SRC1 recr,PPARg SRC-3 ag,SRC3 TRFRET art,SRC1 TRFRET art,SRC2 TRFRET art,PPARg SRC-2 ag
CN(C)CCCN(C(=O)c1ccc(N2C(=O)CCC2=O)cc1)c1nc2c(F)cccc2s1,22*,2,1580,2031,1737,7
COc1ccccc1C(=O)C1CCCN(C(=O)CSc2ccccn2)C1 (stereo not given),4,3,1487,1966,1688,24*
COc1ccc(-c2cc(=O)c3ccccc3s2)cc1,0,0,nt,nt,1505,-4
O=C(Nc1cc(S(=O)(=O)N2CCOCC2)ccc1N1CCCC1)c1ccc2c(c1)S(=O)(=O)c1ccccc1C2=O,-1,0,1512,2072,1978*,4
CCOc1ccc(N=C2NN=C(c3cc(C)n(CC4CCCO4)c3C)CS2)cc1 (stereo not given),22*,2,1828,1953,1711,3
COc1ccc(-c2nc(N3CCCCCC3)sc2C(=O)c2ccccc2)cc1,12,13,nt,nt,2098*,16
CCOC(=O)Cn1c(=NC(=O)c2cc(-c3cccs3)nc3ccccc23)sc2cc(S(N)(=O)=O)ccc21,11,6,2342*,1942,1552,7
Cc1cc(C)cc(N2C(=O)CSC2c2cccs2)c1 (stereo not given),7,0,1827,1726,1989*,11
CCc1nc2sccc2c(=O)[nH]1,-1,4,1718,1515,1666,10
Cc1nnc(C)n1N,3,2,1616,1560,1498,1
CN(CC1CCCO1)S(=O)(=O)c1ccc(C(=O)Nc2nc3cc4c(cc3s2)OCO4)cc1 (stereo not given),9,4,nt,nt,1631,23*
O=C(NC(=S)Nc1cccc(NC(=O)c2ccc(Cl)cc2Cl)c1)c1cccs1,1,-1,1577,1716,1573,-2
Brc1ccc2nc(-c3c[nH]c4ccccc34)cn2c1,9,8,1691,2053,1999*,7
O=C(COC(=O)c1cccc(S(=O)(=O)N2CCOCC2)c1)Nc1nc(-c2ccccc2Cl)cs1,9,3,nt,nt,1499,2
CCc1cc2ccc(C)cc2nc1SCC(=O)Nc1cc(C)on1,-2,1,1470,1621,1591,-2
O=S(=O)(c1ccc(Cl)cc1)N1CCCC1c1nc(-c2ccc(Cl)cc2)no1 (stereo not given),5,11,nt,nt,1734,3
CC(C)C(Sc1nc(-c2ccccc2)cc(-c2ccccc2)c1C#N)C(=O)O (stereo not given),-5,4,1489,1481,1171,-7
CC1(C)OC(=O)C(=Cc2ccc(-c3ccc(S(N)(=O)=O)cc3)o2)C(=O)O1,-2,-1,1686,1707,1382,-5
CC(C(=O)Nc1sc2c(c1C(=O)NCC1CCCO1)CCC2)N1C(=O)c2ccccc2C1=O (stereo not given),0,-2,1511,1507,1597,-9
Cc1cccc(N(CC(=O)N2CCOCC2)S(C)(=O)=O)c1C,13,16,nt,nt,1639,13
Cc1c(C(=O)Nc2c(F)cccc2F)sc2ncnc(N3CCN(c4ccccc4)CC3)c12,4,3,2183*,2137,1813,5
COc1ccc(OC)c(-c2csc(NC(=O)c3ccc4c(c3)OCO4)n2)c1,2,1,2559*,1916,1482,10
COc1ccc(OC)c(C(=O)COC(=O)c2cc(C)oc2C)c1,2,-3,nt,nt,1514,-2
COc1ccccc1CN(C)C(=O)c1ccc2c(c1)NC(=O)CS2,-4,48*,nt,nt,1488,8
Cc1ccccc1N=Cc1cc2c(cc1O)OC(N)=C(C#N)C2c1ccccc1 (stereo not given),14,3,1831,2419*,1668,9
SMILES,PPARg SRC1 recr,PPARg SRC-3 ag,SRC3 TRFRET art,SRC1 TRFRET art,SRC2 TRFRET art,PPARg SRC-2 ag
O=C(N/N=C/c1cnc(N2CCCCC2)s1)c1ccc(Cl)cc1,21*,4,1706,1954,1811,6
CCOC(=O)c1sc2nc(CC(=O)OC)nc(NCc3ccc(F)cc3)c2c1C,8,-1,nt,nt,3064*,57*
CCc1c(C)nc2c(Br)cccc2c1SCCC#N,11,12,2026,2367*,1953,19
Cc1nn(-c2ccccn2)c2c1C(c1c(F)cccc1Cl)C1=C(N2)c2ccccc2C1=O (stereo not given),3,5,1672,1949,1524,-2
Cc1cccc(CN2CCN(CC(=O)NCCCN3CCN(c4ccc(F)cc4)CC3)C2=O)c1,2,5,nt,nt,1486,15
CCc1ccc2nc(N3C(=O)C(O)=C(C(=O)c4ccco4)C3c3cccs3)sc2c1 (stereo not given),29*,28*,nt,nt,2282*,36*
C=CCOc1cccc(C2C(C(=O)c3ccco3)=C(O)C(=O)N2CCN(CC)CC)c1 (stereo not given),8,0,nt,nt,1590,7
O=C(Nc1ccc(Cl)c([N+](=O)[O-])c1)ONC1=NCCCCC1,3,1,1496,1907,1517,11
O=C(CSc1ncnc2c1oc1ccccc12)N1CCN(c2ccccc2)CC1,87*,25,nt,nt,1527,15
Cc1cccc2nc(-c3ccccc3)nc(N[C@@H](CO)c3ccccc3)c12,7,2,1386,1742,1588,8
CCc1nc2ccc(C(=O)Nc3cccc(C(C)=O)c3)cc2nc1CC,-2,-4,1517,1697,1617,-7
O=[N+]([O-])c1ccccc1-c1ccc(C(=S)N2CCCC2)o1,4,1,1731,2075,1992*,5
COc1ccc(-c2[nH]c3ccccc3c2SCCNC(=O)c2ccccc2)cc1,8,4,2781*,2021,1807,24*
CCOCCCNCc1ccc(OC)c(OC)c1,5,-4,nt,nt,2500*,34*
CC(C)[C@H](NS(=O)(=O)c1cccc(C(F)(F)F)c1)C(=O)OCC(N)=O,-5,-3,1456,1717,1343,3
Cc1n[nH]c(C)c1S(=O)(=O)N(CC(=O)Nc1ccc2c(c1)OCCO2)c1ccc(C(C)C)cc1,7,0,nt,nt,1632,24*
CCOc1ccc(/C=N/n2cc(-c3ccccc3)[nH]c2=S)cc1,24*,10,1762,1892,1503,3
CC(C)CNS(=O)(=O)c1cc(C(=O)OCC(=O)c2ccc3c(c2)OCCO3)c(Cl)cc1Cl,-1,-2,2107*,2142,1804,-3
Cc1ccc(CN2CCN(Cc3cccc(OCCO)c3)CC2CCO)o1 (stereo not given),5,3,1698,1857,1711,22*
Cc1sc(NC(=O)Cc2ccc3c(c2)OCO3)nc1-c1ccc2c(c1)CCN2C(=O)c1ccccc1F,-2,-1,1545,1710,1630,-1
COc1ccc(CCCc2n[nH]c(=S)o2)cc1,7,-1,1430,1887,2009*,-2
Cc1ccc(C2CC(c3ccccc3)=NN2C(=S)Nc2ccccc2)o1 (stereo not given),11,10,nt,nt,1587,5
